From article PMC6451091, “NextPBM: a platform to study cell-specific transcription factor binding and cooperativity”
Over roughly 3,700 sequences, “z-score” has its median near 4; the highest 2% begin near 8.4. The sample as a whole holds a higher share of the highest values than the screen did.

What was measured:
[1] = molecular target: PU.1 (IVT) (UniProt P17947 1-270); assay: protein-binding microarray (PBM); 20 mM HEPES pH 7.9, 100 mM NaCl, 1 mM DTT, 0.2 mg/mL BSA, 0.02% Triton X-100, 2% milk, 0.4 mg/mL salmon testes DNA; 1 h; temperature not stated; high values mean tight binding; conditions: dsDNA, one strand shown
Procedure, shortened: (§1)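 Binding is given as a z-score derived from scanned fluorescence that was normalised by linear regression. To obtain it, full-length untagged PU.1 from coupled human in vitro transcription/translation was applied for 1 h to custom double-stranded DNA microarrays of 20-bp genomic sites and single-nucleotide variants, using 10 probes per site with 5 in each orientation. The binding buffer was HEPES pH 7.9 with 100 mM NaCl, 2% milk and salmon testes DNA, and detection used anti-PU.1 and then a fluorescent secondary antibody.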

[2] = molecular target: PU.1 (IVT) (UniProt P17947 1-270); assay: as above; conditions: dsDNA, one strand shown; remark: listed apart in the source
Procedure, shortened: as §1

Row | Sequence | binding signal [1] | binding signal [2]
1 | GCCTAGCACTTTAAAGGGAAATACTGTGGGTGCTAGGTCTTGATTCGCTTGACGCTGCTG | 1.36 z-score | 
2 | GCCTAGCACAGAAACAGGAACTGAGGCCAGTGCTAGGTCTTGATTCGCTTGACGCTGCTG |  | 4.78 z-score
3 | GCCTAGCACGAAAACAGGAAGTCCGATAGGTGCTAGGTCTTGATTCGCTTGACGCTGCTG |  | 7.15 z-score
4 | GCCTAGCACTGGGAGAGGAAGTGATGAGCGTGCTAGGTCTTGATTCGCTTGACGCTGCTG | 4.01 z-score | 
5 | GCCTAGCACAAGCAGAGGAAGTGAGATTTGTGCTAGGTCTTGATTCGCTTGACGCTGCTG |  | 3.71 z-score
6 | GCCTAGCACCAAAAAGGGAAGTGGACGCTGTGCTAGGTCTTGATTCGCTTGACGCTGCTG |  | 6.7 z-score
7 | GCCTAGCACATCATCAGGAACTGAAACTGGTGCTAGGTCTTGATTCGCTTGACGCTGCTG |  | 1.18 z-score
8 | GCCTAGCACAAAGAGAGGAAGTCCCAAGAGTGCTAGGTCTTGATTCGCTTGACGCTGCTG | 3.78 z-score | 
9 | GCCTAGCACTCAAGAAGGAAGTGCCAAATGTGCTAGGTCTTGATTCGCTTGACGCTGCTG | 3.31 z-score | 
10 | GCCTAGCACAGAAAAAGGAACTGTGCCCCGTGCTAGGTCTTGATTCGCTTGACGCTGCTG |  | 3.05 z-score
11 | GCCTAGCACAGCAAGAGGAAGTCAAGTACGTGCTAGGTCTTGATTCGCTTGACGCTGCTG | 4.55 z-score | 
12 | GCCTAGCACGAAAAGAGGAAGTCAAACCAGTGCTAGGTCTTGATTCGCTTGACGCTGCTG |  | 8.22 z-score
13 | GCCTAGCACAGAAAGAGGAAGTCTCTGCCGTGCTAGGTCTTGATTCGCTTGACGCTGCTG |  | 7.37 z-score
14 | GCCTAGCACGAAAAGAGGAAGTGTAACCAGTGCTAGGTCTTGATTCGCTTGACGCTGCTG |  | 8.52 z-score
15 | GCCTAGCACAGAAAGAGGAAGTTCCCGTCGTGCTAGGTCTTGATTCGCTTGACGCTGCTG |  | 8.56 z-score
16 | GCCTAGCACAGAAAGAGGAAGAGCCTCAGGTGCTAGGTCTTGATTCGCTTGACGCTGCTG | 5.13 z-score | 
17 | GCCTAGCACAGAAAGAGGAAGTTATGTGCGTGCTAGGTCTTGATTCGCTTGACGCTGCTG |  | 8.58 z-score
18 | GCCTAGCACAGAAAGAGGAAGAGAAACTTGTGCTAGGTCTTGATTCGCTTGACGCTGCTG | 4.63 z-score | 
19 | GCCTAGCACAGAAAGAGGAAGTGACACTTGTGCTAGGTCTTGATTCGCTTGACGCTGCTG |  | 8.52 z-score
20 | GCCTAGCACTGAAAGAGGAAGTGTAACCAGTGCTAGGTCTTGATTCGCTTGACGCTGCTG |  | 7.2 z-score
21 | GCCTAGCACAGAAAGAGGAAGTCGAGGTGGTGCTAGGTCTTGATTCGCTTGACGCTGCTG |  | 7.74 z-score

Row | Sequence | binding signal [1] | binding signal [2]
22 | GCCTAGCACAGAAAGAGGAAATGACCTATGTGCTAGGTCTTGATTCGCTTGACGCTGCTG | 5.8 z-score | 
23 | GCCTAGCACAGGAAGAGGAAGTGACAGATGTGCTAGGTCTTGATTCGCTTGACGCTGCTG | 6.27 z-score | 
24 | GCCTAGCACACCAGGAGGAAGTGGTTGCAGTGCTAGGTCTTGATTCGCTTGACGCTGCTG | 4.06 z-score | 
25 | GCCTAGCACCGAAAGAGGAAGTGCAACCAGTGCTAGGTCTTGATTCGCTTGACGCTGCTG |  | 7.64 z-score
26 | GCCTAGCACGATAAGAGGAAGTGCTCTGTGTGCTAGGTCTTGATTCGCTTGACGCTGCTG | 6.52 z-score | 
27 | GCCTAGCACTTTAAAGGGAAATGAAACTGGTGCTAGGTCTTGATTCGCTTGACGCTGCTG |  | 1.39 z-score
28 | GCCTAGCACGAAAAGAGGAACAGCCTCTGGTGCTAGGTCTTGATTCGCTTGACGCTGCTG | 5.13 z-score | 
29 | GCCTAGCACGAAAGGGGGAAGTGACTAAGGTGCTAGGTCTTGATTCGCTTGACGCTGCTG | 5.51 z-score | 
30 | GCCTAGCACTCTCTGAGGAAGTGAAACTCGTGCTAGGTCTTGATTCGCTTGACGCTGCTG | 2.86 z-score | 
31 | GCCTAGCACAGAAAGAGGAAGTGCTGAGGGTGCTAGGTCTTGATTCGCTTGACGCTGCTG |  | 7.75 z-score
32 | GCCTAGCACAAAAAAAGGATATGAAAGTAGTGCTAGGTCTTGATTCGCTTGACGCTGCTG | 0.953 z-score | 
33 | GCCTAGCACAAAAAGAGGAACTGAATGTCGTGCTAGGTCTTGATTCGCTTGACGCTGCTG |  | 7.27 z-score
34 | GCCTAGCACGAAAGGAGGAAGTACTGTGGGTGCTAGGTCTTGATTCGCTTGACGCTGCTG |  | 6.78 z-score
35 | GCCTAGCACAGAAAGAGGAAGTGCCTCTTGTGCTAGGTCTTGATTCGCTTGACGCTGCTG |  | 8.4 z-score
36 | GCCTAGCACAGAAAGAGGAAGAGCTGCCAGTGCTAGGTCTTGATTCGCTTGACGCTGCTG | 4.1 z-score | 
37 | GCCTAGCACAGAAAGAGGAAGTGGAAGAGGTGCTAGGTCTTGATTCGCTTGACGCTGCTG |  | 8.16 z-score
38 | GCCTAGCACTCAAGGAGGAAGTGAGAGATGTGCTAGGTCTTGATTCGCTTGACGCTGCTG | 4.31 z-score | 
39 | GCCTAGCACGTTTTGAGGAACTGAAACTCGTGCTAGGTCTTGATTCGCTTGACGCTGCTG | 4.5 z-score | 
40 | GCCTAGCACCGAAAAGGGAAATACTGTGAGTGCTAGGTCTTGATTCGCTTGACGCTGCTG | 2.65 z-score | 
41 | GCCTAGCACAGAAAGAGGAAGAGAAACTAGTGCTAGGTCTTGATTCGCTTGACGCTGCTG |  | 4.62 z-score
42 | GCCTAGCACAGAAAGAGGAAGTGATGTTAGTGCTAGGTCTTGATTCGCTTGACGCTGCTG |  | 8.46 z-score

Row | Sequence | binding signal [1] | binding signal [2]
43 | GCCTAGCACAGAAGAAGGAAGTGAAAGAAGTGCTAGGTCTTGATTCGCTTGACGCTGCTG | 4.5 z-score | 
44 | GCCTAGCACAGAAAGAGGAAGTGACTCAGGTGCTAGGTCTTGATTCGCTTGACGCTGCTG |  | 8.06 z-score
45 | GCCTAGCACAGAAAGAGGAAGTGAAGCTAGTGCTAGGTCTTGATTCGCTTGACGCTGCTG |  | 8.64 z-score
46 | GCCTAGCACAGAAAGAGGAAGTGGGTGTTGTGCTAGGTCTTGATTCGCTTGACGCTGCTG |  | 8 z-score
47 | GCCTAGCACAGAAAGAGGAAGACTAGTGTGTGCTAGGTCTTGATTCGCTTGACGCTGCTG | 3.78 z-score | 
48 | GCCTAGCACAGAAAGAGGAAGTGTTTATAGTGCTAGGTCTTGATTCGCTTGACGCTGCTG |  | 8.43 z-score
49 | GCCTAGCACAGAAAGAGGAAGTGATTGAAGTGCTAGGTCTTGATTCGCTTGACGCTGCTG |  | 8.32 z-score
50 | GCCTAGCACTCCAGGAGGAACTGAAAGCTGTGCTAGGTCTTGATTCGCTTGACGCTGCTG |  | 1.74 z-score
51 | GCCTAGCACAAAAAGAGGAAATGATTTACGTGCTAGGTCTTGATTCGCTTGACGCTGCTG |  | 6.97 z-score
52 | GCCTAGCACGAAAACAGGAACTGCAAATAGTGCTAGGTCTTGATTCGCTTGACGCTGCTG | 6 z-score | 
53 | GCCTAGCACAAAAACAGGAAGTCAAAGGAGTGCTAGGTCTTGATTCGCTTGACGCTGCTG |  | 7.11 z-score
54 | GCCTAGCACAAAAAGAGGAAGTCAAACTAGTGCTAGGTCTTGATTCGCTTGACGCTGCTG |  | 8.48 z-score
55 | GCCTAGCACAAAAAGAGGAAGAGAAACTAGTGCTAGGTCTTGATTCGCTTGACGCTGCTG |  | 5.79 z-score
56 | GCCTAGCACGAAAAGAGGAAGTCAAACTAGTGCTAGGTCTTGATTCGCTTGACGCTGCTG |  | 8.35 z-score
57 | GCCTAGCACAAAAAGAGGAAGGGAAACTAGTGCTAGGTCTTGATTCGCTTGACGCTGCTG |  | 5.12 z-score
58 | GCCTAGCACGAAAAGAGGAAGTCAAACGAGTGCTAGGTCTTGATTCGCTTGACGCTGCTG |  | 8.02 z-score
59 | GCCTAGCACGGAAAGAGGAAGTCAAACTAGTGCTAGGTCTTGATTCGCTTGACGCTGCTG |  | 7.68 z-score
60 | GCCTAGCACAGAAAGAGGAAGTCAAAACAGTGCTAGGTCTTGATTCGCTTGACGCTGCTG |  | 7.68 z-score
61 | GCCTAGCACAAAAAGAGGAAGTCAAACAAGTGCTAGGTCTTGATTCGCTTGACGCTGCTG |  | 8.71 z-score
62 | GCCTAGCACAAAAAAAGGAAGTCCTTGTGGTGCTAGGTCTTGATTCGCTTGACGCTGCTG | 6.48 z-score | 
63 | GCCTAGCACTTGGTCAGGAAGTGAAACTGGTGCTAGGTCTTGATTCGCTTGACGCTGCTG | 1.38 z-score | 

Row | Sequence | binding signal [1] | binding signal [2]
64 | GCCTAGCACAGAAAGAGGAAGTCACAAGGGTGCTAGGTCTTGATTCGCTTGACGCTGCTG |  | 7.68 z-score
65 | GCCTAGCACGAAAGAGGGAAGTGAAAGTCGTGCTAGGTCTTGATTCGCTTGACGCTGCTG | 5.25 z-score | 
66 | GCCTAGCACGATATGAGGAACTGAAAGCTGTGCTAGGTCTTGATTCGCTTGACGCTGCTG | 4.06 z-score | 
67 | GCCTAGCACAATAAAGGGAAGTGACTGCTGTGCTAGGTCTTGATTCGCTTGACGCTGCTG | 5.43 z-score | 
68 | GCCTAGCACAAAAAAAGGAACGGGCTAGAGTGCTAGGTCTTGATTCGCTTGACGCTGCTG |  | 1.48 z-score
69 | GCCTAGCACAAAAAGAGGAAATGAAAAGAGTGCTAGGTCTTGATTCGCTTGACGCTGCTG | 6.67 z-score | 
70 | GCCTAGCACAGAAAGAGGAACTGACTGACGTGCTAGGTCTTGATTCGCTTGACGCTGCTG | 6.61 z-score | 
71 | GCCTAGCACTGAAAAGGGAAGTGAGGAAGGTGCTAGGTCTTGATTCGCTTGACGCTGCTG | 5.34 z-score | 
72 | GCCTAGCACAAAAAGAGGAAGGGAGTAGAGTGCTAGGTCTTGATTCGCTTGACGCTGCTG | 4.77 z-score | 
73 | GCCTAGCACGAGAAGAGGAAGTAGAACAAGTGCTAGGTCTTGATTCGCTTGACGCTGCTG | 6.62 z-score | 
74 | GCCTAGCACAAAAAGAGGAAGTAAAAGACGTGCTAGGTCTTGATTCGCTTGACGCTGCTG |  | 8.93 z-score
75 | GCCTAGCACACGAAGAGGAAGTAAAAGGCGTGCTAGGTCTTGATTCGCTTGACGCTGCTG | 6.54 z-score | 
76 | GCCTAGCACAAAAAAAGGAAGTGGTAAACGTGCTAGGTCTTGATTCGCTTGACGCTGCTG | 6.51 z-score | 
77 | GCCTAGCACAAAAAGAGGAAGTAGAGAACGTGCTAGGTCTTGATTCGCTTGACGCTGCTG |  | 8.97 z-score
78 | GCCTAGCACCGAAAGGGGATGTGCTAAACGTGCTAGGTCTTGATTCGCTTGACGCTGCTG | 1.8 z-score | 
79 | GCCTAGCACTATATAGGGAAGTGGGATTCGTGCTAGGTCTTGATTCGCTTGACGCTGCTG | 4.85 z-score | 
80 | GCCTAGCACTAAATGAGGAAGTGACAGCTGTGCTAGGTCTTGATTCGCTTGACGCTGCTG |  | 7.57 z-score
81 | GCCTAGCACAATGGCAGGAAGTGAAATCAGTGCTAGGTCTTGATTCGCTTGACGCTGCTG |  | 2.15 z-score
